In PubChem BioAssay AID1345085 (National Center for Advancing Translational Sciences (NCATS), 2018):
Inconclusive results are not listed. Unmarked numbers belong to inactive results. Calls of active or inactive are those of the source. Calls follow the shape of the dose curve; as a rule, active = well fitted cell-killing curve with a large enough effect; inconclusive = small, poorly fitted or top-dose-only effect, or effect the other way; inactive = no such curve, though single readings can be large or run the other way.

tested on: JEG-3; test: Confirmatory qHTS for gynecologic anti-cancer compounds from libraries of approved drugs and bioactive compounds; details: gynecologic cancer cell panel viability, ATPlite luminescence, 48 h; series mostly up to 57.6 µM; activity change, negative = viability loss: at the top concentration; also: nearly all actives have a fitted effect of over 55% in size
How it was run: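 Cells (1,000/well) plated 16 h, then exposed 48 h at 37 °C to 11 concentrations (1:3) from 57.5 uM to 0.977 nM. Viability by ATPlite luminescence after 15 min; IC50 derived, with HEK 293T used for selectivity index.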
% is scaled to controls: 0 for no effect and ±100 for the full control effect; potency is read from the fitted curve at half-maximal effect.

Compound	Potency	activity change, negative = viability loss
CC1=C(/C=C/C(C)=C/C=C/C(C)=C/C(=O)Nc2ccc(O)cc2)C(C)(C)CCC1	21.7 µM (active)	
CCCCc1oc2ccccc2c1C(=O)c1cc(I)c(OCCN(CC)CC)c(I)c1	70.8 µM (active)	
CN1C2CCC1CC(OC(=O)[C@H](CO)c1ccccc1)C2 (stereo partly drawn)		-20.9%
O=C1N(c2ccccc2)c2ccccc2C1(Cc1ccncc1)Cc1ccncc1		27.1%
Cc1cnc(Nc2ccc(OCCN3CCCC3)cc2)nc1Nc1cccc(S(=O)(=O)NC(C)(C)C)c1	24.3 µM (active)	
Cc1nc2ccc(CN(C)c3ccc(C(=O)NC(CCC(=O)O)C(=O)O)s3)cc2c(=O)[nH]1 (stereo not drawn)		-13.6%
NC(=O)c1cnc(-c2ccc(C3(N)CCC3)cc2)c(-c2ccccc2)c1	30.6 µM (active)	
Cn1cc(-c2[nH]c3cc(NC(=O)[C@H](N)C4CCCCC4)cc4c3c2C=NNC4=O)cn1	7.69 µM (active)	
COc1cc2c(c(OC)c1OC)-c1ccc(OC)c(=O)cc1[C@@H](NC(C)=O)CC2	0.178 µM (active)	
CCCc1nn(C)c2c(=O)[nH]c(-c3cc(S(=O)(=O)N4CCN(C)CC4)ccc3OCC)nc12		16.3%
CN1CCN(CCOc2cc(OC3CCOCC3)c3c(Nc4c(Cl)ccc5c4OCO5)ncnc3c2)CC1		-25%
CS(=O)(=O)c1ccc(-c2cnc(N)c(C(=O)Nc3ccccc3)n2)cc1		-3.63%
COc1cc2c(cc1-c1c(C)noc1C)ncc1[nH]c(=O)n(C(C)c3ccccn3)c12 (stereo not drawn)	3.06 µM (active)	
O=C(Nc1cn[nH]c1-c1nc2ccc(CN3CCOCC3)cc2[nH]1)NC1CC1	12.2 µM (active)	
C[C@]12CCC(=O)C=C1CC[C@@H]1[C@@H]2[C@@H](O)C[C@@]2(C)[C@H]1CC[C@]2(O)C(=O)CO		15.1%
O=C(c1ccc(F)c(F)c1Nc1ccc(I)cc1F)N1CC(O)([C@@H]2CCCCN2)C1	24.3 µM (active)	
COCCOc1nc(-c2ccc(Cl)c(Cl)c2)n(-c2ccc(NC(=O)CCl)cc2)n1	19.3 µM (active)	

Compound	Potency	activity change, negative = viability loss
CCC1C(=O)N(C)c2cnc(Nc3ccc(C(=O)NC4CCC(N5CCN(CC6CC6)CC5)CC4)cc3OC)nc2N1C(C)C (stereo not drawn)	0.0611 µM (active)	
O=c1[nH]c(=O)n([C@H]2C[C@H](O)[C@@H](CO)O2)cc1Br		-13.3%
CN(C)C/C=C/C(=O)Nc1cc2c(Nc3ccc(F)c(Cl)c3)ncnc2cc1OC1CCOC1 (stereo not drawn)	19.3 µM (active)	
Nc1nc(Cl)nc2c1ncn2C1OC(CO)C(O)C1F (stereo not drawn)	2.17 µM (active)	
CN(NC(=O)CC(=O)NN(C)C(=S)c1ccccc1)C(=S)c1ccccc1	0.109 µM (active)	
CC(=O)c1cnc2ccc(-c3cc(Cl)c(O)c(Cl)c3)nc2c1NC1CCC(CN(C)C)CC1 (stereo not drawn)	0.627 µM (active)	
Nc1ccn([C@@H]2O[C@H](CO)[C@@H](O)C2(F)F)c(=O)n1		-23.6%
CCCCN(CCCC)C(=O)CN1C[C@H](c2ccc3c(c2)OCO3)[C@@H](C(=O)O)[C@@H]1c1ccc(OC)cc1		3.29%
CNC(=O)c1nn(C)c2c1C(C)(C)Cc1cnc(Nc3ccc(N4CCN(C)CC4)cc3)nc1-2	6.85 µM (active)	
CC(C)n1nc(-c2cc3cc(O)ccc3[nH]2)c2c(N)ncnc21	17.2 µM (active)	
O=C(/C=C/c1cccc(S(=O)(=O)Nc2ccccc2)c1)NO	1.19 µM (active)	
O=C(CCCCCCNC(=O)c1cnc(N(c2ccccc2)c2ccccc2)nc1)NO	7.69 µM (active)	
Cc1nc(N)nc(N)c1-c1ccc(Cl)c(Cl)c1	17.2 µM (active)	
CN(C)C(CCOc1cccc2ccccc12)c1ccccc1 (stereo not drawn)		-13.9%
CCn1c(-c2nonc2N)nc2c(C#CC(C)(C)O)ncc(OCC3CCCNC3)c21 (stereo not drawn)		1.27%
CCN(CC)CCOc1ccc(/C(=C(\Cl)c2ccccc2)c2ccccc2)cc1	89.1 µM (active)	
